An excerpt weighted towards active compounds, which were near 21% of everything screened.
NS1 function inh: influenza NS1 inhibition. Potency, µM (top dose mostly 46.1 µM), inactives show at the highest dose activity, positive = more growth. actives 0.4% (n = 270,000). AID 2326; further: potency means the concentration at half of the fitted maximal effect; actives are rising curves; nearly all actives have a fitted effect of over 50% in size
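Recovery from NS1-induced slow growth read by OD600 in budding yeast switched to galactose assay medium (pH 6.0, -URA) at 1:100 dilution. Compound 23 nl per well; the matching strain lacking NS1 serves as control.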
Cycloheximide cs: affects cycloheximide protein synthesis inhibition readout, counter-screen; cell reporter, cycloheximide protein synthesis inhibition counterscreen; max response, %; actives 12% (n = 300,000); AID 2314; in the data active means max response mostly above about 13%, no sharp cut-off; inactive means mostly below about 14%; further: read at 38.3 µM for the half of the compounds with a filed dose; 0% is about no effect
SARS PLpro yeast: SARS-CoV PLP inhibition in yeast | Potency, µM (series often up to 32.9 µM), inactives show at the highest dose activity, positive = growth rescue, hits mostly activators | AID 485353 | actives 0.19% (n = 330,000) | S. cerevisiae expressing SARS-CoV PLpro, growth rescue; further: potency means the concentration at half of the fitted maximal effect; 0% is about no effect; nearly all actives have a fitted effect of over 55% in size
Shiga toxin inh: inhibitors of Shiga toxin in Vero cells. AID 2315. inhibition, % at 38.7 µM. actives 9.2% (n = 290,000). Vero cells, Shiga toxin protein synthesis inhibition reporter; in the data active means inhibition mostly above about 28%, no sharp cut-off; inactive means mostly below about 43%; further: 0% is about no effect
Pf growth 48h: inhibits P. falciparum growth in the first generation, 48 h | AID 504832 | Potency, µM (titrated, usually from 28.7 µM), without a hit: at the top dose activity change, negative = inhibition, usual class: inhibitors | P. falciparum luciferase growth in erythrocytes, 48 h | actives 5.9% (n = 310,000); active means well fitted inhibition curve with a large enough effect; inconclusive means small, poorly fitted or top-dose-only effect, or another doubt; inactive means no such curve, though single readings can be large or run the other way; further: potency means the concentration at half of the fitted maximal effect; on the % scale 0 is the no-effect control and ±100 the full control effect
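A one-generation exposure of luciferase-tagged malaria parasites in RPMI 1640/Albumax erythrocyte culture, 37 C and 5% CO2. Inhibition is inferred from decreased luminescence after adding detection reagent.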
Pf growth 96h: P. falciparum growth inhibition at 96 hour, primary screen for plastid delayed-death inhibitors; actives 6.9% (n = 320,000); Potency, µM (titrated, usually from 28.7 µM), for the others: top-dose activity change, negative = inhibition, most hits filed as inhibitors; P. falciparum luciferase reporter growth, 96 h; AID 504834; active means well fitted inhibition curve with a large enough effect; inconclusive means small, poorly fitted or top-dose-only effect, or another doubt; inactive means no such curve, though single readings can be large or run the other way; further: potency means the concentration at half of the fitted maximal effect; on the % scale 0 is the no-effect control and ±100 the full control effect
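Plates of compound plus infected erythrocytes (2% hematocrit, 0.05% parasitemia final) incubate 96 hours, 37 C, 5% CO2. Detection reagent added; reduced luminescence from the parasites' luciferase reporter flags inhibition.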
Active calls of the source: *. Unless noted, the call rests on the fitted dose curve.

`O=C(Cc1ccccc1)Nc1cccc(-c2nnc(-c3ccco3)o2)c1` gave NS1 function inh -6.3%, Cycloheximide cs 29.8*, SARS PLpro yeast -13.2%, Shiga toxin inh 85.8*, Pf growth 48h 6.3% and Pf growth 96h -13.6%.
For COc1ccc(NC(=O)O/N=C/c2ccc(N(C)C)cc2)cc1 the results were NS1 function inh -6.5%, Cycloheximide cs 33.0*, SARS PLpro yeast -3.4%, Shiga toxin inh 57.3*, Pf growth 48h 12.2% and Pf growth 96h 10.5%.
Screening COc1ccccc1C(=O)NC(CCSC)C(=O)OCC(=O)N1CCCC1=O (configuration not stated) returned SARS PLpro yeast 6.1%, Pf growth 48h -9.7% and Pf growth 96h -10.9%.
`CCCCC(=O)Nc1nnc(SCC(=O)Nc2ccc(OC)cc2)s1` gave NS1 function inh -14.1%, Cycloheximide cs 41.1*, SARS PLpro yeast -6.2%, Shiga toxin inh 93.1*, Pf growth 48h 1.3% and Pf growth 96h 34.1%.
COc1ccc(N2CCN(CCNC(=O)Nc3ccc([N+](=O)[O-])cc3OC)CC2)cc1 was read as NS1 function inh 1.0%, Cycloheximide cs -0.8, SARS PLpro yeast -0.7%, Shiga toxin inh -2.6, Pf growth 48h -26.2% and Pf growth 96h 21.5%.
CCOC(=O)CN(C(=O)CSc1nnc(CNc2ccc(F)cc2)n1CC)c1ccc(F)cc1 was read as NS1 function inh 14.0%, Cycloheximide cs -1.3, SARS PLpro yeast 4.1%, Shiga toxin inh 18.9 and Pf growth 48h inconclusive.
CC/C(=N\NC(=O)c1c(-c2ccccc2)noc1C)c1ccc(C)o1 was read as NS1 function inh 15.1%, Cycloheximide cs -1.0, SARS PLpro yeast 2.6%, Shiga toxin inh -8.6, Pf growth 48h 3.4% and Pf growth 96h -17.7%.
For O=C(c1ccccc1)N1CCC(c2nc3c(nnn3Cc3ccccc3Cl)c(=O)[nH]2)CC1 the results were NS1 function inh -11.7%, Cycloheximide cs 0.9, SARS PLpro yeast 13.9%, Shiga toxin inh 2.4 and Pf growth 96h 8.28µM*.
Screening COc1ccccc1N1CCN(C(=O)c2oc3ccccc3c2C)CC1 returned NS1 function inh -27.7%, Cycloheximide cs 5.6, SARS PLpro yeast -1.9%, Shiga toxin inh 11.8, Pf growth 48h inconclusive and Pf growth 96h inconclusive.
`CCS(=O)(=O)Nc1cccc(C2=NN(S(=O)(=O)c3ccccc3)C(c3ccco3)C2)c1` (configuration not stated) gave NS1 function inh 3.4%, Cycloheximide cs 12.0, SARS PLpro yeast 3.9%, Shiga toxin inh -3.4, Pf growth 48h inconclusive and Pf growth 96h inconclusive.
Cn1cc(SCC(=O)Nc2ccc3c(c2)OCO3)c2ccccc21 was read as NS1 function inh -81.4%, Cycloheximide cs 3.3, SARS PLpro yeast -7.6%, Shiga toxin inh 11.0 and Pf growth 96h inconclusive.
`Fc1ccc(-[n+]2nc(Nc3ccccc3)sc2-c2c3ccccc3cc3ccccc23)cc1` gave Cycloheximide cs 32.0*, SARS PLpro yeast -12.2%, Shiga toxin inh 40.7*, Pf growth 48h inconclusive and Pf growth 96h inconclusive.
Screening C=CC[C@]12CCc3ccccc3C1N(c1ccc(C(=O)OCC)cc1)C2=O (some centres not stated) returned SARS PLpro yeast 0.3%, Pf growth 48h 13.1µM* and Pf growth 96h inconclusive.
Screening O=C(NCCc1ccc(Cl)cc1)c1cc2ccccn2n1 returned NS1 function inh -43.4%, Cycloheximide cs 24.7*, SARS PLpro yeast -2.3%, Shiga toxin inh 60.2, Pf growth 48h -12.5% and Pf growth 96h 11.3%.
Screening COc1cc2cc(CCOC(=O)c3ccc(F)cc3)oc(=O)c2cc1OC returned SARS PLpro yeast -0.6%, Pf growth 48h 3.4% and Pf growth 96h inconclusive.
For O=C(c1ccc(Br)o1)N1CCN(CCc2ccncc2)CC1 the results were NS1 function inh 1.8%, Cycloheximide cs 6.2, SARS PLpro yeast -1.8%, Shiga toxin inh -7.1, Pf growth 48h -22.5% and Pf growth 96h 379.7%.
For CCCn1c(NC(=O)c2ccc(F)cc2)nc2ccccc21 the results were Cycloheximide cs 9.2, SARS PLpro yeast -1.7%, Shiga toxin inh 14.6, Pf growth 48h 0.0% and Pf growth 96h 0.0%.
Screening COc1ccccc1-c1ccc2nnc(SC)n2n1 returned NS1 function inh -4.6%, Cycloheximide cs -2.9, SARS PLpro yeast -3.3%, Shiga toxin inh -1.7, Pf growth 48h 1.1% and Pf growth 96h 2.0%.
`O=C(NNC(=O)c1csc(N2CCOCC2)n1)c1cccnc1` gave SARS PLpro yeast -7.2%, Pf growth 48h -6.8% and Pf growth 96h 34.3%.
`O=C(NCCC1=CCCCC1)c1cnsn1` gave NS1 function inh -1.9%, Cycloheximide cs 34.6*, SARS PLpro yeast -0.2%, Shiga toxin inh 45.6*, Pf growth 48h 89.5% and Pf growth 96h 4.65µM*.
Screening COC(=O)Nc1nn(-c2ccc(Cl)cc2)c(=O)c(C#N)c1C returned NS1 function inh -2.1%, Cycloheximide cs -2.1, SARS PLpro yeast 0.3%, Shiga toxin inh 2.2, Pf growth 48h inconclusive and Pf growth 96h inconclusive.
Screening COC(=O)c1ccccc1NC(=O)CNc1ccc(F)c(S(=O)(=O)N2CCOCC2)c1 returned SARS PLpro yeast 1.9%, Pf growth 48h inconclusive and Pf growth 96h -4.2%.
Screening COc1ccc(C(=O)NCCn2ccc3ccccc32)c(OC)c1 returned NS1 function inh -33.1%, Cycloheximide cs 37.5*, SARS PLpro yeast -7.6%, Shiga toxin inh 42.4, Pf growth 48h 13.5% and Pf growth 96h 78.0%.
C/C(=N\NC(=O)c1csc(C)c1C)c1ccc(Cl)s1 was read as NS1 function inh 6.1%, Cycloheximide cs 32.6*, SARS PLpro yeast -7.8%, Shiga toxin inh 71.9* and Pf growth 48h 69.4%.
Screening O=C(O)c1ccc(Nc2ccc([N+](=O)[O-])c3nonc23)cc1 returned NS1 function inh 15.8%, Cycloheximide cs -2.1, SARS PLpro yeast -0.1%, Shiga toxin inh -10.3, Pf growth 48h -16.5% and Pf growth 96h inconclusive.
For CC1=NN(C(N)=S)C(=O)C1N=Nc1ccc(O)cc1 (configuration not stated) the results were NS1 function inh 6.3%, Cycloheximide cs 23.6*, SARS PLpro yeast -1.1%, Shiga toxin inh 32.4*, Pf growth 48h 48.5% and Pf growth 96h 22.7%.
For CCN(CC)S(=O)(=O)c1ccc(N/N=C/c2ccccc2OCC(=O)O)c([N+](=O)[O-])c1 the results were Cycloheximide cs 2.1, SARS PLpro yeast 0.5%, Shiga toxin inh -11.9, Pf growth 48h 10.4µM* and Pf growth 96h 1.65µM*.
For Cc1cc(C(=O)Nc2sc3c(c2C#N)CCC3)no1 the results were NS1 function inh -33.4%, Cycloheximide cs 26.2*, SARS PLpro yeast -8.8%, Shiga toxin inh 38.3*, Pf growth 48h 72.3% and Pf growth 96h 1.3%.
For Cc1cc(C(=O)NC(=S)Nc2cccc(NC(=O)C(C)C)c2)ccc1[N+](=O)[O-] the results were NS1 function inh -1.1%, Cycloheximide cs 35.6*, SARS PLpro yeast -24.5%, Shiga toxin inh 9.8, Pf growth 48h 21.8% and Pf growth 96h 97.8%.

Screening data (PubChem BioAssay)
